Laboratory results reported in PubChem BioAssay (NCI).
This is part of a sample that, as a whole, favours compounds with a hit. Of some 79,000 tested, about 15% had one in any assay. The source made the active and inactive calls. Rule as the data show it: active = growth inhibition above about 70%; inactive = the rest.

Key:
[1] = NCI Yeast Anticancer Drug Screen. Data for the rad52 strain (AID 147);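 also: 0% = growth of vehicle-treated control cultures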; settings: S. cerevisiae rad52 mutant growth inhibition, stronger effect = higher value
In short: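 Growth of repair-deficient yeast cells was compared between compound-treated and vehicle-treated cultures to give percent inhibition.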

[2] = NCI Yeast Anticancer Drug Screen. Data for the rad50EPP+ strain (AID 151);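 also: 0% = growth of vehicle-treated control cultures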; settings: S. cerevisiae rad50 mutant strain, stronger effect = higher value
In short: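 Measured: growth inhibition of rad50EPP+ yeast. Reference: vehicle-treated controls. Screen uses strains with defined genetic alterations in DNA damage repair or cell cycle control.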

[3] = NCI Yeast Anticancer Drug Screen. Data for the mgt1 strain (AID 153); settings: S. cerevisiae mgt1 mutant growth inhibition, stronger effect = higher value
In short: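 Compounds were applied to mgt1 mutant yeast, and growth was then compared against vehicle-treated control cultures to give percent inhibition.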

[4] = NCI Yeast Anticancer Drug Screen. Data for the rad50 strain (AID 155);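 also: 0% = growth of vehicle-only cultures of the same strain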; settings: S. cerevisiae rad50 strain growth inhibition, stronger effect = higher value
In short: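 Inhibition values express reduced yeast growth in compound-treated cultures relative to vehicle-treated controls.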

[5] = NCI Yeast Anticancer Drug Screen. Data for the mec2-1 strain (AID 157); settings: S. cerevisiae mec2-1 strain, stronger effect = higher value
In short: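 Compounds were applied to mec2-1 yeast cells. Their growth was then compared with that of vehicle-treated cultures to give growth inhibition.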

[6] = NCI Yeast Anticancer Drug Screen. Data for the rad14 strain (AID 159);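 also: 0% = growth of vehicle-treated control cultures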; settings: S. cerevisiae rad14 strain growth inhibition, stronger effect = higher value
In short: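 A mutant yeast strain defective in DNA damage repair is treated with compound; inhibition of its growth is scored against untreated, vehicle-exposed cultures.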

[7] = NCI Yeast Anticancer Drug Screen. Data for the sgs1 mgt1 strain (AID 161);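 also: 0% = growth of cultures given vehicle only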; settings: S. cerevisiae sgs1 mgt1 strain, stronger effect = higher value
In short: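 Growth of a repair-deficient yeast mutant was monitored after compound treatment and expressed as inhibition relative to vehicle-treated cultures.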

[8] = NCI Yeast Anticancer Drug Screen. Data for the CLN2oe strain (AID 163);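 also: 0% = growth of vehicle-only control cultures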; settings: S. cerevisiae CLN2oe strain, stronger effect = higher value
In short: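 Cells of an engineered yeast line with disturbed cell-cycle regulation are treated with compound. Inhibition of growth is then calculated relative to the vehicle-treated reference.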

[9] = NCI Yeast Anticancer Drug Screen. Data for the cln2 rad14 strain (AID 165);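 also: 0% = growth equal to vehicle treated cultures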; settings: S. cerevisiae cln2 rad14 strain, stronger effect = higher value
In short: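 Strain: cln2 rad14 yeast, altered in cell cycle control and DNA damage repair. Read-out: growth inhibition vs vehicle.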

[10] = NCI Yeast Anticancer Drug Screen. Data for the bub3 strain (AID 167); settings: S. cerevisiae bub3 mutant strain, stronger effect = higher value
In short: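 Steps: expose the mutant yeast strain to compound; grow alongside vehicle-treated cultures; measure growth; express inhibition against the vehicle cultures.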

[11] = NCI Yeast Anticancer Drug Screen. Data for the wt2 strain (AID 169);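 also: 0% = growth of vehicle-treated yeast cultures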; settings: S. cerevisiae wt2 strain growth inhibition, stronger effect = higher value
In short: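 Growth of compound-treated yeast is measured and expressed as inhibition relative to vehicle-only controls.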

[12] = NCI Yeast Anticancer Drug Screen. Data for the mlh1 strain (AID 171);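 also: 0% = growth of vehicle-treated control cultures of the same strain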; settings: S. cerevisiae mlh1 strain growth inhibition, stronger effect = higher value
In short: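 Test agents were incubated with yeast bearing a defined DNA damage repair or cell cycle control alteration; values are growth inhibition normalised to vehicle-treated cultures.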

[13] = NCI Yeast Anticancer Drug Screen. Data for the sgs1 strain (AID 173);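 also: 0% = growth of vehicle-only control cultures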; settings: S. cerevisiae sgs1 mutant, stronger effect = higher value
In short: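 Strain with an altered DNA repair or cell cycle pathway exposed to compound. Growth then measured. Value = inhibition versus vehicle control.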

[14] = NCI Yeast Anticancer Drug Screen. Data for the mlh1 rad18 strain (AID 175); settings: S. cerevisiae mlh1 rad18 strain growth inhibition, stronger effect = higher value
In short: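 A repair-deficient yeast strain is exposed to test compound, and growth is scored relative to vehicle-treated controls.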

[15] = NCI Yeast Anticancer Drug Screen. Data for the rad18 strain (AID 177); settings: S. cerevisiae rad18 mutant growth inhibition, stronger effect = higher value
In short: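 DNA-repair-defective yeast; compound treatment; growth inhibition scored against vehicle.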

[16] = NCI Yeast Anticancer Drug Screen. Data for the wt1 strain (AID 149);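 also: 0% = growth of vehicle-treated wt1 cultures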; settings: S. cerevisiae wt1 strain (SPY 50644) growth inhibition, stronger effect = higher value
In short: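 Compounds are added to wt1 yeast cultures. Growth is then measured. Inhibition is expressed relative to vehicle-treated controls.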

[17] = at 5.0 µM (retest, dose inferred, filed as 0.5)
[18] = at 50.0 µM (retest, dose inferred, filed as 5.0)

Measured: growth inhibition

COc1ccc(/C=C/c2sc3ccccc3[n+]2CCCCI)cc1OC
active: [1]; at 100.0 µM 94% | [3]; at 33.0 µM 76% | [3]; at 100.0 µM 98% | [4]; at 50.0 µM 74.9% | [4]; at 100.0 µM 93% | [5]; at 50.0 µM 81.4% | [5]; at 100.0 µM 95% | [6]; at 33.0 µM 84% | [6]; at 100.0 µM 98% | [7]; at 50.0 µM 95.2% | [10]; [18] 97% | [10]; at 50.0 µM 91.8% | [10]; at 100.0 µM 85% | [11]; at 100.0 µM 97% | [12]; at 100.0 µM 97% | [13]; at 33.0 µM 84% | [13]; at 100.0 µM 97% | [14]; at 50.0 µM 95.6% | [15]; at 33.0 µM 86% | [15]; at 100.0 µM 96%
inactive: [1]; at 1.2 µM -8% | [1]; at 3.7 µM 1% | [1]; at 11.0 µM -2% | [1]; at 33.0 µM 55% | [2]; at 1.2 µM -5% | [2]; at 3.7 µM -2% | [2]; at 11.0 µM -4% | [2]; at 33.0 µM 0% | [2]; at 100.0 µM -3% | [3]; at 1.2 µM 0% | [3]; at 3.7 µM -1% | [3]; at 11.0 µM -4% | [4]; at 1.2 µM -2% | [4]; at 3.7 µM -3% | [4]; [17] -11% | [4]; at 11.0 µM -7% | [4]; at 33.0 µM 48% | [4]; [18] 20% | [5]; at 1.2 µM -6% | [5]; at 3.7 µM -6% | [5]; [17] -16% | [5]; at 11.0 µM -11% | [5]; at 33.0 µM 64% | [5]; [18] 56% | [6]; at 1.2 µM -2% | [6]; at 3.7 µM -3% | [6]; at 11.0 µM -7% | [7]; [17] -9% | [7]; [18] 29% | [8]; at 1.2 µM -7% | [8]; at 3.7 µM -7% | [8]; at 11.0 µM -8% | [8]; at 33.0 µM -10% | [8]; at 100.0 µM 68% | [9]; [17] 36% | [9]; [18] 54% | [9]; at 50.0 µM 29.6% | [10]; at 1.2 µM -4% | [10]; at 3.7 µM -8% | [10]; [17] 0% | [10]; at 11.0 µM -2% | [10]; at 33.0 µM 1% | [11]; at 1.2 µM -3% | [11]; at 3.7 µM -3% | [11]; at 11.0 µM -6% | [11]; at 33.0 µM 26% | [12]; at 1.2 µM -2% | [12]; at 3.7 µM -4% | [12]; at 11.0 µM -6% | [12]; at 33.0 µM 66% | [13]; at 1.2 µM 1% | [13]; at 3.7 µM 4% | [13]; at 11.0 µM -2% | [14]; [17] -9% | [14]; [18] 46% | [15]; at 1.2 µM -3% | [15]; at 3.7 µM 0% | [15]; at 11.0 µM 9%

CN(C)[C@@H]1C(=O)C(C(N)=O)=C(O)[C@@]2(O)C(=O)C3=C(O)c4c(O)cccc4C[C@H]3C[C@@H]12
inactive: [1]; at 1.2 µM -5% | [1]; at 3.7 µM -10% | [1]; at 11.0 µM 17% | [16]; at 1.2 µM -1% | [16]; at 3.7 µM 2% | [16]; at 11.0 µM 30% | [3]; at 1.2 µM 0% | [3]; at 3.7 µM -5% | [3]; at 11.0 µM 21% | [5]; at 1.2 µM -5% | [5]; at 3.7 µM -4% | [5]; at 11.0 µM 1% | [6]; at 1.2 µM 0% | [6]; at 3.7 µM -5% | [6]; at 11.0 µM 44% | [7]; [17] 23%
active: [1]; at 33.0 µM 97% | [1]; at 100.0 µM 98% | [16]; at 33.0 µM 95% | [16]; at 100.0 µM 99% | [3]; at 33.0 µM 97% | [3]; at 100.0 µM 99% | [5]; [17] 87% | [5]; at 33.0 µM 97% | [5]; [18] 99% | [5]; at 50.0 µM 91% | [5]; at 100.0 µM 99% | [6]; at 33.0 µM 98% | [6]; at 100.0 µM 99% | [7]; [18] 99%
